According to PubChem BioAssay:
The source made the active and inactive calls.

Assays:
[1] = system: Human papillomavirus type 1a protein E7 (residues 44-93); experiment: HPV1a E7 fragment binders on microarrays, primary screen, biochemical, small-molecule microarray, residues 44-93, 635 nm fluorescence (AID 1108); conditions: small-molecule microarray binding, fluorescence 635 nm; higher = more signal;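 further: E7 fragment applied at 1 µg/mL in TBST for 1 h at 4 C; score combines spot fluorescence with its signal to noise ratio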
[2] = modulators of HCV replicon luciferase signal, primary screen, HCV replication inhibitor project, Huh7 cells, luciferase reporter (AID 1109); conditions: 48 h, higher = more signal;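 further: huh7 hepatoma cells harbouring a luciferase neomycin HCV replicon reporter; luciferase luminescence as measure of HCV replicon replication; test concentration not given here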
[3] = target: Left-right determination factor 2 (Homo sapiens) (UniProt O00292); experiment: LEFTY2 binders on small-molecule microarrays, primary screen, biochemical, small-molecule microarray, 635 nm fluorescence scan (AID 1110); conditions: LEFTY2 binding, higher = more signal
[4] = target: Calmodulin-1 (Homo sapiens) (UniProt P0DP23); experiment: CALM1 binders on microarrays, EGTA buffer, profiling panel, biochemical, small-molecule microarray, Cy5-labelled CALM1 (AID 1111); conditions: Cy5-CALM1 binding fluorescence, higher = more signal;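 further: labelled calmodulin applied in Tris saline Tween buffer holding calcium plus EGTA and DTT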
[5] = target: Calmodulin-1 (Homo sapiens) (UniProt P0DP23); experiment: calcium-bound CALM1 binders on microarrays, profiling panel, artefact control for SMM control-protein annotation, biochemical, small-molecule microarray, Cy5-labelled CALM1, plus calcium (AID 1112); conditions: Cy5-CALM1 binding fluorescence, higher = more signal;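 further: score merges spot fluorescence with signal to noise from triplicate slides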
[6] = small-molecule microarray binders of probe aWnt5a, primary screen, biochemical, biotinylated probe, 635/667 nm fluorescence (AID 1113); conditions: higher = more signal;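 further: score merges 667 nm fluorescence intensity with signal-to-noise per printed feature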
[7] = small-molecule microarray binders of probe aShh, primary screen, biochemical, biotinylated probe, 635/667 nm fluorescence (AID 1114); conditions: higher = more signal;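 further: probe is biotin-labelled aShh protein from a stem cell growth factor screen; measures binding of labelled protein to compounds printed on the slide; score merges feature fluorescence at 667 nm with signal-to-noise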
[8] = small-molecule microarray binders of probe aNog, primary screen, biochemical, biotinylated probe, 635/667 nm fluorescence (AID 1115); conditions: higher = more signal;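 further: probe is biotinylated aNog protein used at 0.15 µg/mL for 1 h at 4 C; z-score combines 667 nm fluorescence of each spot with its signal to noise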
[9] = target: Torsin-1A-interacting protein 1 (Homo sapiens) (UniProt Q5JTV8); experiment: LAP1 binders from COS7 cell lysate, primary screen, small-molecule microarray, 635/667 nm fluorescence (AID 1116); conditions: COS7-hLAP1 lysate binding, 635 nm fluorescence, higher = more signal
[10] = target: Alpha-bungarotoxin (Bungarus multicinctus) (UniProt P60615); experiment: alpha-bungarotoxin binders on microarray, profiling panel, artefact control for SMM control protein annotation, biochemical, small-molecule microarray, Alexa647 label, 635/667 nm fluorescence (AID 1117); conditions: alpha-BTX-A647 binding fluorescence, higher = more signal
Albumin (Bos taurus) = Albumin (Bos taurus) (UniProt P02769); experiment: bovine serum albumin binders on microarray, profiling panel, artefact control for SMM control protein annotation, biochemical, small-molecule microarray, Alexa647 label, 635/667 nm fluorescence (AID 1118); conditions: BSA-A647 binding, fluorescence 635 nm, higher = more signal;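 further: score merges 667 nm emission intensity and signal-to-noise per printed compound spot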
[11] = small-molecule microarray binders of probe aXIP, primary screen, biochemical, NeuroSMM set, 635/667 nm fluorescence (AID 1119); conditions: higher = more signal, called active from +8 up or from −8 down;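 further: probe is the protein aXip251-270 applied at 1 µg/mL to compound-printed slides; binding of probe to printed compounds measured as 667 nm fluorescence plus signal to noise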
[12] = small-molecule binders of probe aNOTCH3, primary screen, biochemical, small-molecule microarray, 635/667 nm fluorescence (AID 1120); conditions: higher = more signal;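 further: probe is a biotin-tagged antibody raised against NOTCH3 rather than NOTCH3 protein; score merges spot fluorescence near 667 nm with spot signal to noise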
[13] = small-molecule binders of probe aNOTCH2, primary screen, biochemical, small-molecule microarray, 635/667 nm fluorescence (AID 1121); conditions: higher = more signal;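 further: score merges feature fluorescence read at 667 nm with its signal to noise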
[14] = target: Carbonic anhydrase 2 (Homo sapiens) (UniProt P00918); experiment: CAII small-molecule binders, profiling panel, biochemical, small-molecule microarray, Alexa647-labelled CAII (AID 1122); conditions: CAII-A647 binding fluorescence, higher = more signal
[15] = COS7 lysate on small-molecule microarray, probe aHis, 635 nm (AID 1123); conditions: COS7 cell lysate, fluorescence, higher = more signal;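 further: z-score combines 667nm fluorescence intensity with signal-to-noise per printed compound spot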
[16] = compound binding in COS7 lysate, probe aLAP1, primary screen, cell lysate, small-molecule microarray (AID 1124); conditions: probe aLAP1, fluorescence, higher = more signal;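 further: lysate comes from COS7 cells expressing LAP1 and is applied at 0.3 µg/mL; score merges spot fluorescence near 667 nm with signal-to-noise over triplicate slides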
Sam68 (KHDRBS1) = experiment: Sam68 small-molecule binders, primary screen, biochemical, small-molecule microarray, 635 nm fluorescence (AID 1125); conditions: small-molecule microarray binding, higher = more signal;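 further: score merges 667 nm channel intensity with signal to noise over triplicate slides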
[17] = system: Chordin-like protein 2 (CHRDL2); experiment: CHRDL2 small-molecule binders, primary screen, biochemical, small-molecule microarray, 635 nm fluorescence (AID 1126); conditions: small-molecule microarray binding, fluorescence 635 nm; higher = more signal;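 further: printed compound slides probed with Chrdl2 protein at 4 µg/mL for 1 h at 4 C; score merges 667 nm emission intensity with signal to noise over three replicate slides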
[18] = target: Concanavalin-A (Canavalia ensiformis) (UniProt P02866); experiment: ConA small-molecule binders, primary screen, artefact control for SMM control protein annotation, biochemical, small-molecule microarray, Alexa647 label, 635 nm (AID 1127); conditions: ConA-A647 binding fluorescence, higher = more signal;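 further: z combines 667 nm emission intensity with signal-to-noise across three replicate slides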
Concanavalin-A (Canavalia ensiformis), sequence (P02866 whole entry, looked up): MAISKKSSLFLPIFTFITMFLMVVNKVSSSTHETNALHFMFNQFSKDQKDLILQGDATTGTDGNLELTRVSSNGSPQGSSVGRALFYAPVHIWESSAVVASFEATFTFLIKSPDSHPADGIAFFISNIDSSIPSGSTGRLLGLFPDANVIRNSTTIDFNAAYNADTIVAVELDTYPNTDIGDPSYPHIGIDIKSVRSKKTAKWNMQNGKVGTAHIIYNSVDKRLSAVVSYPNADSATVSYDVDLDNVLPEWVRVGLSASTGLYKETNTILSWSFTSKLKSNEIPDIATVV

Albumin (Bos taurus), sequence (P02769 whole entry, looked up): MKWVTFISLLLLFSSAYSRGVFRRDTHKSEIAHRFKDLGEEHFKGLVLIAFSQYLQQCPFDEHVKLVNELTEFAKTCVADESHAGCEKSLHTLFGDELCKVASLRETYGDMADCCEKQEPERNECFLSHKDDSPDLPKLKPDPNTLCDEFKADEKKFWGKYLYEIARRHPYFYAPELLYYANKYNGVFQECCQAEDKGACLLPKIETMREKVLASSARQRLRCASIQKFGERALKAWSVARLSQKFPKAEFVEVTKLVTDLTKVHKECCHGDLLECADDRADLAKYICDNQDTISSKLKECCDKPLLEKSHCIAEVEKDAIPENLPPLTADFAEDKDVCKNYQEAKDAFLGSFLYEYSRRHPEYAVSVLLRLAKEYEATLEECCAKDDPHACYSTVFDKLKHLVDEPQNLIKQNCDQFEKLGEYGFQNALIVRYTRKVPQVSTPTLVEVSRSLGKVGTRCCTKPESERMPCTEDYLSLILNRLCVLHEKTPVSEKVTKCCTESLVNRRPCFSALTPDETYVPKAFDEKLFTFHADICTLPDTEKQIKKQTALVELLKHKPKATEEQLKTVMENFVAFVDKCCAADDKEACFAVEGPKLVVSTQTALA
Alpha-bungarotoxin (Bungarus multicinctus), sequence (P60615 whole entry, looked up): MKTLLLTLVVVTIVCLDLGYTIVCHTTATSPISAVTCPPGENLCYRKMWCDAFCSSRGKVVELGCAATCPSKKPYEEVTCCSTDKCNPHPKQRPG
Left-right determination factor 2 (Homo sapiens), sequence (O00292 whole entry, looked up): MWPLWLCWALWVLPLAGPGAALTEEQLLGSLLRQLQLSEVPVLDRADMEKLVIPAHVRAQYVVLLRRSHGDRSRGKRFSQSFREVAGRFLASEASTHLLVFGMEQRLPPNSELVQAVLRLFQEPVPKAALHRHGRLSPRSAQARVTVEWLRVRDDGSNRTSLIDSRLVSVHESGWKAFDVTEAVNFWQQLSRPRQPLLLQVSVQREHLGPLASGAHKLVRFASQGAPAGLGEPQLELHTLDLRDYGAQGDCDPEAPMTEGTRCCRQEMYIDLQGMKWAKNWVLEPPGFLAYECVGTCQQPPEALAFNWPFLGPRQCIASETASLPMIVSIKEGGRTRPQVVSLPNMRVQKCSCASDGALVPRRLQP
Torsin-1A-interacting protein 1 (Homo sapiens), sequence (Q5JTV8 whole entry, looked up): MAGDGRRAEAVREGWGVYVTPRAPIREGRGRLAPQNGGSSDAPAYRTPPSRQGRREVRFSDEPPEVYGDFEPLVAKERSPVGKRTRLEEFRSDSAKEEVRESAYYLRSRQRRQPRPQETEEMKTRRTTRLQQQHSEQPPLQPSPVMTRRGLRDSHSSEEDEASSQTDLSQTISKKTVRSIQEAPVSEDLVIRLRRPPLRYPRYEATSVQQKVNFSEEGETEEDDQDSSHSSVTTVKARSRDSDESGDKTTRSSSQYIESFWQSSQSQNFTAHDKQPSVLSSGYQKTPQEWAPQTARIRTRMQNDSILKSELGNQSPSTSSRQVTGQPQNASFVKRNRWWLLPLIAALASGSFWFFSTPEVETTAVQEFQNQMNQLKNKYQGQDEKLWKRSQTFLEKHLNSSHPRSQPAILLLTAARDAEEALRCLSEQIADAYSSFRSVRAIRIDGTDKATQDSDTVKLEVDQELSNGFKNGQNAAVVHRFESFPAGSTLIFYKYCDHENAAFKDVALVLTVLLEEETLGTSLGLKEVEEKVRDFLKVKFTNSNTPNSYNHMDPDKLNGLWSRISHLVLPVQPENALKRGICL

COc1cc([C@@H]2N[C@H](C(=O)O)Cc3c2[nH]c2ccccc32)cc(OC)c1OC
composite z-score [1]: 0.297
z-score [2]: -0.0056
composite z-score [3]: 0.649
composite z-score [4]: -0.0344
composite z-score [5]: -0.494
composite z-score [6]: -0.0328
composite z-score [7]: -0.221
composite z-score [8]: 0.0374
composite z-score [9]: 0.0517
composite z-score [10]: 0.441
composite z-score (Albumin (Bos taurus)): 0.1
composite Z-score [11]: -0.651 (inactive)
composite z-score [12]: 0.059
composite z-score [13]: -0.089
composite z-score [14]: -0.0165
composite z-score [15]: -0.0553
composite z-score [16]: 0.238
composite z-score (Sam68 (KHDRBS1)): 0.0713
composite z-score [17]: 0.475
composite z-score [18]: 0.245

CCCC=C(CCC)[C@@H](NC(=O)c1ccc(C(F)(F)F)cc1)c1ccccc1
composite z-score [1]: 1.17
z-score [2]: -1.43
composite z-score [3]: -0.0957
composite z-score [4]: 0.815
composite z-score [5]: 0.793
composite z-score [6]: 0.0094
composite z-score [7]: 0.213
composite z-score [8]: 0.644
composite z-score [9]: 0.432
composite z-score [10]: 0.25
composite z-score (Albumin (Bos taurus)): -0.0332
composite Z-score [11]: 0.0895 (inactive)
composite z-score [12]: 0.191
composite z-score [13]: -0.0007
composite z-score [14]: 0.104
composite z-score [15]: 1.29
composite z-score [16]: -0.805
composite z-score (Sam68 (KHDRBS1)): 0.989
composite z-score [17]: -0.815
composite z-score [18]: 0.483

CCCCCCc1nc(-c2cc(C)c(OC)c(C)c2)cc2c1[Si](C(C)C)(C(C)C)O[C@H]2c1ccccc1
composite z-score [1]: -0.57
z-score [2]: 0.115
composite z-score [3]: -0.607
composite z-score [4]: -0.482
composite z-score [5]: 0.244
composite z-score [6]: -0.197
composite z-score [7]: 0.0278
composite z-score [8]: -0.0755
composite z-score [9]: -0.872
composite z-score [10]: 0.117
composite z-score (Albumin (Bos taurus)): -0.0154
composite Z-score [11]: -0.315 (inactive)
composite z-score [12]: -0.194
composite z-score [13]: -0.0191
composite z-score [14]: -0.398
composite z-score [15]: -0.301
composite z-score [16]: -0.136
composite z-score (Sam68 (KHDRBS1)): -0.728
composite z-score [17]: -0.182
composite z-score [18]: -0.152

CN1CCC(CCCO)=CC1C1CC1 (stereo not given)
composite z-score [1]: -0.416
z-score [2]: 0.306
composite z-score [3]: 0.637
composite z-score [4]: -1.21
composite z-score [5]: -1.36
composite z-score [6]: -0.172
composite z-score [7]: -0.138
composite z-score [8]: -0.473
composite z-score [9]: -0.434
composite z-score [10]: -0.234
composite z-score (Albumin (Bos taurus)): -0.958
composite Z-score [11]: 3.24 (inactive)
composite z-score [12]: -0.0918
composite z-score [13]: -0.181
composite z-score [14]: 0.299
composite z-score [15]: 0.238
composite z-score [16]: -0.569
composite z-score (Sam68 (KHDRBS1)): 0.0585
composite z-score [17]: 0.39
composite z-score [18]: 0.066

O=C1OCC=C[C@H]2OC34C=CCN(Cc5ccccc5)C(=O)[C@H]3N(CCCCCO)C(=O)[C@@H]4[C@@H]12 (stereo not given in full)
composite z-score [1]: -0.646
z-score [2]: -0.615
composite z-score [3]: -1.84
composite z-score [4]: -0.398
composite z-score [5]: 1.08
composite z-score [6]: -0.169
composite z-score [7]: -0.138
composite z-score [8]: 0.161
composite z-score [9]: -0.328
composite z-score [10]: -1.52
composite z-score (Albumin (Bos taurus)): -0.711
composite Z-score [11]: 1.78 (inactive)
composite z-score [12]: -0.231
composite z-score [13]: -0.207
composite z-score [14]: 0.605
composite z-score [15]: 0.096
composite z-score [16]: -0.493
composite z-score (Sam68 (KHDRBS1)): -0.673
composite z-score [17]: -0.99
composite z-score [18]: -1.11

C[C@]1(C(=O)NCCN2CCOCC2)c2ccccc2C(=O)N(Cc2ccccc2)[C@H]1c1ccc(CO)cc1
composite z-score [1]: -0.474
z-score [2]: -0.326
composite z-score [3]: -1.01
composite z-score [4]: -0.193
composite z-score [5]: 0.349
composite z-score [6]: 0.763
composite z-score [7]: 0.163
composite z-score [8]: -0.195
composite z-score [9]: -0.705
composite z-score [10]: 0.0519
composite z-score (Albumin (Bos taurus)): -0.0435
composite Z-score [11]: -0.61 (inactive)
composite z-score [12]: -0.257
composite z-score [13]: -0.154
composite z-score [14]: 0.733
composite z-score [15]: 0.652
composite z-score [16]: 0.389
composite z-score (Sam68 (KHDRBS1)): -0.791
composite z-score [17]: -0.479
composite z-score [18]: 0.657
